Test results published in PubChem BioAssay (EPA / NIEHS).
Inconclusive results are not listed. Activity calls are given as the source filed them. How the source made its calls: active means hit-call score of the fitted dose curve at least 0.9, where 1 is the maximum; inconclusive means response in the unintended direction; inactive means score below 0.9.

test: ATG_XTT_Cytotoxicity: Cytotoxicity Assessment in the Attagene TRANS-FACTORIAL HepG2 Assay (AID 2283584)
Outline: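 Transfect HepG2 with GAL4-UAS reporter units, dose compound, incubate 24 h, then measure viable cell number by XTT. Fit concentration response against DMSO baseline.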

Row | Compound | outcome
1 | O=C1OC2(c3cc(Br)c(O)c(Br)c3Oc3c2cc(Br)c(O)c3Br)c2c(Cl)c(Cl)c(Cl)c(Cl)c21 | inactive
2 | O=C(COc1ccc(Cl)cc1)N1CCN(Cc2ccc3c(c2)OCO3)CC1 | inactive
3 | O=C1c2ccccc2C(=O)N1SC1CCCCC1 | inactive
4 | Cc1c(Cl)c(=O)oc2cc(O)ccc12 | inactive
5 | Cc1ccc(C(=O)c2cc(O)c(O)c([N+](=O)[O-])c2)cc1 | inactive
6 | CN1Cc2c(N)cccc2C(c2ccccc2)C1 (stereo not given) | inactive
7 | O=CCCc1ccccc1 | inactive
8 | CC(CN1c2ccccc2Sc2ccccc21)N(C)C (stereo not given) | inactive
9 | C=CC(C)(C)O | inactive
10 | O=c1oc(=O)c2cc3c(=O)oc(=O)c3cc12 | inactive
11 | O=C(Cl)c1cccc(C(=O)Cl)c1 | inactive
12 | CCCCC[Si](OCC)(OCC)OCC | inactive
13 | COc1cc(C)cc(O)c1 | inactive
14 | OC1C(O)C(O)C(O)C(O)C1O (stereo not given) | inactive
15 | Nc1cc(N)cc(C(=O)O)c1 | inactive
16 | CCCCC/C=C/C=C/C=O | inactive
17 | N#Cc1ccc(CC(=NNC(=O)Nc2ccc(OC(F)(F)F)cc2)c2cccc(C(F)(F)F)c2)cc1 | inactive
18 | Nc1nc2ccc([N+](=O)[O-])cc2s1 | inactive
19 | CC(C)(CO)[N+](=O)[O-] | inactive
20 | O=C[C@H](O)[C@H](O)[C@H](O)CO | inactive
21 | NCCCN1CCOCC1 | inactive
22 | OCCOc1cccc(OCCO)c1 | inactive
23 | CCCC[n+]1ccccc1 | inactive
24 | c1ccc2c(c1)c1cccc3ccc4cccc2c4c31 | inactive
25 | O=[N+]([O-])c1ccc(C=Cc2ccc([N+](=O)[O-])cc2S(=O)(=O)O)c(S(=O)(=O)O)c1 | inactive
